Assay [1] in a line: NCI Yeast Anticancer Drug Screen. Data for the rad50 strain (AID 155).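 Further: 0% = growth of vehicle-only cultures of the same strain.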 Particulars: S. cerevisiae rad50 strain growth inhibition; at 50.0 µM; active compounds read high. Put shortly:
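Cells are treated with compound, grown, and their growth is then scored against vehicle-only cultures of the same repair-deficient yeast strain.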

A short description of assay [2]: NCI Yeast Anticancer Drug Screen. Data for the mec2-1 strain (AID 157). Particulars: S. cerevisiae mec2-1 strain, at 50.0 µM, active compounds read high. Put shortly: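 Strain: mec2-1 (DNA repair/cell cycle alteration). Compound exposure, then growth measured; inhibition expressed relative to vehicle.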
Assay [3] in a line: NCI Yeast Anticancer Drug Screen. Data for the sgs1 mgt1 strain (AID 161).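 Further: 0% = growth of cultures given vehicle only.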 Conditions: S. cerevisiae sgs1 mgt1 strain, at 50.0 µM, active compounds read high. Put shortly:
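Read-out: growth inhibition vs vehicle controls. Cells: mutant yeast strain deficient in DNA damage repair.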

Assay [4] can be described thus: NCI Yeast Anticancer Drug Screen. Data for the cln2 rad14 strain (AID 165).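 Further: 0% = growth equal to vehicle treated cultures.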 Conditions: S. cerevisiae cln2 rad14 strain, at 50.0 µM, active compounds read high. The essentials:
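Compounds are applied to the cln2 rad14 yeast strain, and growth is then compared with that of vehicle-treated cultures to give inhibition.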

A short description of assay [5]: NCI Yeast Anticancer Drug Screen. Data for the bub3 strain (AID 167). Particulars: S. cerevisiae bub3 mutant strain, at 50.0 µM, active compounds read high. Put shortly:
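Part of a panel of yeast mutants defective in DNA damage repair or cell cycle regulation. Each strain is grown with compound, and inhibition is calculated relative to solvent-treated cultures.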

The nature of assay [6]: NCI Yeast Anticancer Drug Screen. Data for the mlh1 rad18 strain (AID 175). Particulars: S. cerevisiae mlh1 rad18 strain growth inhibition; at 50.0 µM; active compounds read high. Put shortly: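 Read-out is yeast growth inhibition, calculated against vehicle-only controls. The compound was applied to a strain engineered with DNA damage repair alterations.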

The structures appear in SMILES notation. About 79,000 compounds went through this panel and 15% of them were active in at least one assay; those are over-represented in the sample as a whole. Values without a mark were called inactive. Activity calls are given as the source filed them. No stated cut-off is given here; in the data, active means growth inhibition above about 70%; inactive means the rest. *1 amine or outer side, *2 acyl side, *3 side chain or, on linkers, in order; H or OH if unused. Where a SMILES comes first, the peptide text is derived from it. [ ]: non-standard residue; d: D form. The star is where a group is joined. X17 = CC(=O)N(C)SCC(N[*:1])C(=O)[*:2]; Fmoc = O=C(OCC1c2ccccc2-c2ccccc21)*; For = O=C*

Take `CCCCCCCOc1ccc(/C=C\c2cc[n+](CCCCCCCC[n+]3ccc(/C=C\c4ccc(OCCCCCCC)cc4)cc3)cc2)cc1`: the growth inhibition was -22.4% in assay [1]; -7.95% in assay [2]; -14.2% in assay [3]; 22.7% in assay [4]; 8.1% in assay [5]; 10.2% in assay [6].

Consider `CC(=O)Nc1ccccc1-c1nc2cccnc2[nH]c1=O`, for which the growth inhibition in assay [1] was -9.6%; in assay [2], 6.15%; in assay [3], 2.65%; in assay [4], -5.35%; in assay [5], -1.85%; in assay [6], -11.9%.

As for `CCOC(=O)OCCOCCOC(=O)OCC`, the growth inhibition was -2.25% in assay [1]; -14.2% in assay [2]; -30.8% in assay [3]; 19.2% in assay [4]; -2.65% in assay [5]; 25.8% in assay [6].

On to `Cc1cc(=O)n(-c2ccc(-c3ccc(-n4c(C)c(C(=O)O)c(C)cc4=O)cc3)cc2)c(C)c1C(=O)O`, for which the growth inhibition in assay [1] was -45%; in assay [2], 6.35%; in assay [3], 19.3%; in assay [4], 24.1%; in assay [5] it was -2.4%; in assay [6], 27.6%.

With `O=[N+]([O-])c1cc2no[n+]([O-])c2cc1N1CCOCC1`, the growth inhibition in assay [1] is 98.8% (active); in assay [2] it was 99.3% (active); in assay [3], 99.2% (active); in assay [4], 98.4% (active); in assay [5] it was 99% (active); in assay [6], 99.2% (active).

For `CCc1c[nH]c(C=O)c1CC`, the growth inhibition in assay [1] is 6.35%; in assay [2], -14.1%; in assay [3] it was -12.5%; in assay [4], 11.4%; in assay [5], -10.8%; in assay [6] it was 18.6%.

Regarding `COC(=O)c1ccc2cc1Nc1c(C#N)cnc(=S)n1-2`, the growth inhibition in assay [1] was -2.3%; in assay [2], 13.4%; in assay [3], 11.2%; in assay [4], 23.1%; in assay [5], 14.5%; in assay [6], 18.1%.

`CN1CC(=O)N2CCCCC2C(c2ccccc2)C1` (stereo not given): the growth inhibition is -4.85% in assay [1]; 2.85% in assay [2]; -0.25% in assay [3]; -34.7% in assay [4]; -9.35% in assay [5]; -1.25% in assay [6].

Regarding `Cc1ccc(S(=O)(=O)N/N=C2\CCC3CC3CC\C2=N/NS(=O)(=O)c2ccc(C)cc2)cc1` (stereo not given), the growth inhibition was -0.85% in assay [1]; -4.4% in assay [2]; 0.6% in assay [3]; -9.1% in assay [4]; -2.7% in assay [5]; -5.75% in assay [6].

For the molecule `COC(=O)NC(S(=O)(=O)O)S(=O)(=O)O`, the growth inhibition was 6.2% in assay [1]; 11.6% in assay [2]; 0.85% in assay [3]; 2.65% in assay [4]; 16.5% in assay [5]; 1.7% in assay [6].

As for `CC1=N/C(=C\c2cccs2)C(=O)O1`, the growth inhibition in assay [1] was 26.6%; in assay [2] it was 30.5%; in assay [3], 28.1%; in assay [4], 20.5%; in assay [5], 22.9%; in assay [6], 28.9%.

For `CS(=O)(=O)C(C#N)c1nc2ccccc2nc1Cl` (stereo not given), the growth inhibition is -20.6% in assay [1]; -17.7% in assay [2]; -53.1% in assay [3]; -9.6% in assay [4]; -42% in assay [5]; -30.6% in assay [6].

For `CCCNC(=O)Nc1ccc(OC)cc1Cl`, the growth inhibition in assay [1] is -12.1%; in assay [2], -9.45%; in assay [3] it was -1.65%; in assay [4] it was -59.3%; in assay [5], -6.3%; in assay [6], -15.6%.

Consider `CCN(CC)c1ccc(C(=O)c2ccccc2C(=O)O)c(O)c1`, for which the growth inhibition in assay [1] is -38.2%; in assay [2] it was -8.75%; in assay [3] it was -27.4%; in assay [4], 5.35%; in assay [5], -15.8%; in assay [6] it was 5.2%.

For `Cc1ccc(NCCN)c2c(=O)c3cc(O)ccc3sc12`, the growth inhibition is 86% (active) in assay [1]; 32.3% in assay [2]; 40.4% in assay [3]; 25.1% in assay [4]; 9.65% in assay [5]; 86.7% (active) in assay [6].

Turning to `CN1CCC2(CC1)C(=NC1CCCCC1)NC(=O)N2c1ccccc1`, the growth inhibition in assay [1] is -26.4%; in assay [2], -6.15%; in assay [3], -5.45%; in assay [4], 1.1%; in assay [5], 6.6%; in assay [6] it was 3.7%.

As for `C[Si](C)(C)c1ccc(C(N)=O)cc1`, the growth inhibition was 14.4% in assay [1]; 16.4% in assay [2]; 3.3% in assay [3]; 8.3% in assay [4]; 8.65% in assay [5]; 8.7% in assay [6].

`CC(=O)N(C)SCC(NC(=O)C(Cc1ccccc1)NC(=O)OCC1c2ccccc2-c2ccccc21)C(=O)NC(Cc1ccccc1)C(=O)NC(Cc1cn(C=O)c2ccccc12)C(=O)NC(CCCCNC(=O)OCC1c2ccccc2-c2ccccc21)C(=O)NC(C(=O)NC(CSN(C)C(C)=O)C(=O)NC(C(N)=O)C(C)O)C(C)O` (stereo not given) (Fmoc-F[X17]FW(For)K(Fmoc)T[X17]T-NH2; configuration not given here): the growth inhibition is 86.7% (active) in assay [1]; 81.3% (active) in assay [2]; 65.1% in assay [3]; 82.2% (active) in assay [4]; 82.2% (active) in assay [5]; 84% (active) in assay [6].

Regarding `COC(=O)COc1ccccc1[N+](=O)[O-]`, the growth inhibition in assay [1] is -0.15%; in assay [2], 2.55%; in assay [3], 0.6%; in assay [4] it was 3.7%; in assay [5] it was 5.25%; in assay [6], 4.45%.

Regarding `N#CCCOC(=O)Nc1ccccc1`, the growth inhibition is 21.9% in assay [1]; 2.4% in assay [2]; -6.7% in assay [3]; -40.6% in assay [4]; -8.3% in assay [5]; 0.6% in assay [6].
